PubChem BioAssay (Tox21)
Unmarked numbers belong to inactive results. Inconclusive results are not listed. Calls of active or inactive are those of the source. The call rests on the fitted dose curve; in most records, active means well fitted activation curve with a large enough effect in the repeat runs; inconclusive means weak or mixed curves; inactive means flat fitted curve, though single readings scatter.

Experiment: A CellTox Green Cytotoxicity Assay to monitor cytotoxicity in HEK293 cells - 32 hour (AID 1224881); further: nearly all actives have a fitted effect of over 40% in size
Details: CellTox Green fluorescence; series mostly up to 76.8 µM; cytotoxicity increase: at the top concentration
How it was run: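 Fluorescence intensity, read at 0, 8, 16, 24, 32 and 40 h of compound treatment, reflected dye binding to DNA of dead HEK293 cells; compounds (23 nL, DMSO) were added 5 h after plating cells with reagent.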
On the % scale 0 is the no-effect control and ±100 the full control effect; potency means the concentration at half of the fitted maximal effect.

| Structure (SMILES) | cytotoxicity increase | Potency |
| --- | --- | --- |
| CN1CCC[C@@H]1Cc1c[nH]c2ccc(CCS(=O)(=O)c3ccccc3)cc12 | 1.56% [at 35.3 µM] |  |
| O=Cc1ccc(F)c(Br)c1 | 11.4% |  |
| Cc1ncc(CO)c(CN)c1O | -16.9% [at 35.3 µM] |  |
| N#CSCC(=O)O | -0.89% [at 35.3 µM] |  |
| CCCN(CCC)C(=O)C(CCC(=O)O)NC(=O)c1ccccc1 (stereo not drawn) | -15.1% [at 35.3 µM] |  |
| CCN[C@H]1CN(CCCOC)S(=O)(=O)c2sc(S(N)(=O)=O)cc21 | 13% [at 35.3 µM] |  |
| Cc1ccc(C=O)s1 |  | 43.6 µM (active) |
| COC(=O)C(C)O (stereo not drawn) | -13.7% |  |
| CCOC(=O)NCCC[Si](OCC)(OCC)OCC | -9.85% |  |
| OCc1ccccc1O | -9.22% [at 35.3 µM] |  |
| O=C(C(Cl)Cl)N1CCOC12CCCCC2 | 1.58% |  |
| CCN(CC)C(=O)N(CC)CC | 11.5% |  |
| O=C1CCCc2ccccc21 | -2.86% |  |
| COc1ccccc1N1CCN(CCCNc2cc(=O)n(C)c(=O)n2C)CC1 | -0.0154% [at 35.3 µM] |  |
| CC(=O)O[C@H]1CC[C@@]2(C)C(=CC[C@@H]3[C@@H]2CC[C@]2(C)C(C(C)=O)=CC[C@@H]32)C1 | 6.08% [at 35.3 µM] |  |
| FC(F)(F)C(F)(F)C(F)(F)C(F)(F)C(F)(F)C(F)(F)C(F)(F)C(F)(F)Br | -16.3% [at 35.3 µM] |  |
| Cn1cnc2c(F)c(Nc3ccc(Br)cc3Cl)c(C(=O)NOCCO)cc21 | -3.9% [at 35.3 µM] |  |
| ClC(Cl)Cl | -1.21% |  |
| CCCOc1ccc2c(c1)CC[C@@H]1[C@@H]2CC[C@]2(C)C(OC)CC[C@@H]12 (stereo partly drawn) | 7.43% [at 35.3 µM] |  |
| CCN(CC)CC1CCCCN1CC(=O)N1c2ccccc2C(=O)Nc2cccnc21 (stereo not drawn) | 22% [at 35.3 µM] |  |

| Structure (SMILES) | cytotoxicity increase | Potency |
| --- | --- | --- |
| O=C(Cl)c1cccc([N+](=O)[O-])c1 | 0.751% |  |
| Cc1cc(NS(=O)(=O)c2ccc(N)cc2)nc(C)n1 | -22% [at 35.3 µM] |  |
| CCCCCCC | 10.3% |  |
| CCOC(=O)C1CC(=O)C(=C(O)C2CC2)C(=O)C1 (stereo not drawn) | 19.4% |  |
| CC(=O)Nc1ccc(C)c(Cl)c1 | 2.56% |  |
| CCCCCCCCc1ccc(S(=O)(=O)O)cc1 |  | 54.5 µM (active) |
| CCOC(=O)C(Br)c1ccccc1 (stereo not drawn) | -4.79% |  |
| CCOc1ccc2nc(N)sc2c1 | 4.72% |  |
| CCCC(CCC)(C(=O)OCC)C(=O)OCC | -5.81% [at 35.3 µM] |  |
| CCC/C=C/CO | -7% |  |
| CC(=O)OC(C)OC(C)=O | -6.49% |  |
| OC[C@H]1O[C@@H](O[C@H]2[C@H](O)[C@@H](O)[C@H](O)O[C@@H]2CO)[C@H](O)[C@@H](O)[C@H]1O | -20.7% |  |
| CC(C)S | 1.71% |  |
| Clc1cccc(-c2cc(Cl)cc(Cl)c2)c1 |  | 42.1 µM (active) |
| CCC1(C)NC(=O)NC1=O (stereo not drawn) | -5.35% |  |
| CCN(CC)CCNC(=O)COc1ccc(Cl)cc1 | -9.03% [at 35.3 µM] |  |
| CN(C)Cc1ccccc1 | -1.49% |  |
| COc1ccc(S(=O)(=O)Nc2nnc(CC(C)C)s2)cc1 | -18.4% [at 35.3 µM] |  |
| O=c1[nH]cnc2c1ncn2[C@@H]1O[C@H](CO)[C@@H](O)[C@H]1O | 1.74% [at 35.3 µM] |  |

Experiment: A CellTox Green Cytotoxicity Assay to monitor cytotoxicity in HepG2 cells - 0 hour (AID 1224882); further: nearly all actives have a fitted effect of over 35% in size
Details: CellTox Green fluorescence; series mostly up to 76.8 µM; cytotoxicity: at the top concentration
How it was run: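 Using 1536-well format, dye-containing HepG2 suspension was seeded, allowed 5 h at 37 C/5% CO2, dosed by pintool with compounds, positive and negative controls, and imaged for fluorescence across 40 h.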

| Structure (SMILES) | cytotoxicity | Potency |
| --- | --- | --- |
| CN1CCC[C@@H]1Cc1c[nH]c2ccc(CCS(=O)(=O)c3ccccc3)cc12 | -11.2% [at 35.3 µM] |  |
| O=Cc1ccc(F)c(Br)c1 | 0.238% |  |
| Cc1ncc(CO)c(CN)c1O | -1.72% [at 35.3 µM] |  |
| N#CSCC(=O)O | 4.65% [at 35.3 µM] |  |
| CCCN(CCC)C(=O)C(CCC(=O)O)NC(=O)c1ccccc1 (stereo not drawn) | -2.38% [at 35.3 µM] |  |
| CCN[C@H]1CN(CCCOC)S(=O)(=O)c2sc(S(N)(=O)=O)cc21 | 16.1% [at 35.3 µM] |  |
| Cc1ccc(C=O)s1 |  | 43.6 µM (active) |
| COC(=O)C(C)O (stereo not drawn) | -0.622% |  |
| CCOC(=O)NCCC[Si](OCC)(OCC)OCC | 3.04% |  |
| OCc1ccccc1O | 0.31% [at 35.3 µM] |  |
| O=C(C(Cl)Cl)N1CCOC12CCCCC2 | -1.03% |  |
| CCN(CC)C(=O)N(CC)CC | 8.22% |  |
| O=C1CCCc2ccccc21 | -3.85% |  |
| COc1ccccc1N1CCN(CCCNc2cc(=O)n(C)c(=O)n2C)CC1 | 0.124% [at 35.3 µM] |  |
| CC(=O)O[C@H]1CC[C@@]2(C)C(=CC[C@@H]3[C@@H]2CC[C@]2(C)C(C(C)=O)=CC[C@@H]32)C1 | 3.6% [at 35.3 µM] |  |
| FC(F)(F)C(F)(F)C(F)(F)C(F)(F)C(F)(F)C(F)(F)C(F)(F)C(F)(F)Br | 8.97% [at 35.3 µM] |  |
| Cn1cnc2c(F)c(Nc3ccc(Br)cc3Cl)c(C(=O)NOCCO)cc21 | 3.63% [at 35.3 µM] |  |
| ClC(Cl)Cl | 4.17% |  |
| CCCOc1ccc2c(c1)CC[C@@H]1[C@@H]2CC[C@]2(C)C(OC)CC[C@@H]12 (stereo partly drawn) | -10.9% [at 35.3 µM] |  |
| CCN(CC)CC1CCCCN1CC(=O)N1c2ccccc2C(=O)Nc2cccnc21 (stereo not drawn) | 0.761% [at 35.3 µM] |  |

| Structure (SMILES) | cytotoxicity | Potency |
| --- | --- | --- |
| O=C(Cl)c1cccc([N+](=O)[O-])c1 | -2.68% |  |
| Cc1cc(NS(=O)(=O)c2ccc(N)cc2)nc(C)n1 | -0.423% [at 35.3 µM] |  |
| CCCCCCC | 1.47% |  |
| CCOC(=O)C1CC(=O)C(=C(O)C2CC2)C(=O)C1 (stereo not drawn) | 5.87% |  |
| CC(=O)Nc1ccc(C)c(Cl)c1 | -3.02% |  |
| CCCCCCCCc1ccc(S(=O)(=O)O)cc1 | 1.2% |  |
| CCOC(=O)C(Br)c1ccccc1 (stereo not drawn) | 2.67% |  |
| CCOc1ccc2nc(N)sc2c1 | 0.8% |  |
| CCCC(CCC)(C(=O)OCC)C(=O)OCC | -4.62% [at 35.3 µM] |  |
| CCC/C=C/CO | -1.64% |  |
| CC(=O)OC(C)OC(C)=O | -1.11% |  |
| OC[C@H]1O[C@@H](O[C@H]2[C@H](O)[C@@H](O)[C@H](O)O[C@@H]2CO)[C@H](O)[C@@H](O)[C@H]1O | 2.84% |  |
| CC(C)S | 1.91% |  |
| Clc1cccc(-c2cc(Cl)cc(Cl)c2)c1 | 5.8% |  |
| CCC1(C)NC(=O)NC1=O (stereo not drawn) | -7.4% |  |
| CCN(CC)CCNC(=O)COc1ccc(Cl)cc1 | -4.6% [at 35.3 µM] |  |
| CN(C)Cc1ccccc1 | -1.99% |  |
| COc1ccc(S(=O)(=O)Nc2nnc(CC(C)C)s2)cc1 | 0.119% [at 35.3 µM] |  |
| O=c1[nH]cnc2c1ncn2[C@@H]1O[C@H](CO)[C@@H](O)[C@H]1O | -5.55% [at 35.3 µM] |  |
